Potency and affinity values are given separately. Active and inactive are the calls of the source.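 How the source made its calls: active means dose curve whose fit quality R squared exceeds 0.5; inactive means the rest.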
The compounds below were run against Muscarinic acetylcholine receptor M4 (Rattus norvegicus) (UniProt P08485) (assay: rat M4 receptor positive allosteric modulation check, dose response, selectivity assay for M1 muscarinic PAM project, cell-based, CHO-K1 rat M4/Gqi5, Fluo-4 calcium, ACh EC20 (AID 2438)). Conditions: ACh EC20 potentiation; series mostly up to 30 µM.
Sequence of Muscarinic acetylcholine receptor M4 (Rattus norvegicus) (P08485 whole entry, looked up): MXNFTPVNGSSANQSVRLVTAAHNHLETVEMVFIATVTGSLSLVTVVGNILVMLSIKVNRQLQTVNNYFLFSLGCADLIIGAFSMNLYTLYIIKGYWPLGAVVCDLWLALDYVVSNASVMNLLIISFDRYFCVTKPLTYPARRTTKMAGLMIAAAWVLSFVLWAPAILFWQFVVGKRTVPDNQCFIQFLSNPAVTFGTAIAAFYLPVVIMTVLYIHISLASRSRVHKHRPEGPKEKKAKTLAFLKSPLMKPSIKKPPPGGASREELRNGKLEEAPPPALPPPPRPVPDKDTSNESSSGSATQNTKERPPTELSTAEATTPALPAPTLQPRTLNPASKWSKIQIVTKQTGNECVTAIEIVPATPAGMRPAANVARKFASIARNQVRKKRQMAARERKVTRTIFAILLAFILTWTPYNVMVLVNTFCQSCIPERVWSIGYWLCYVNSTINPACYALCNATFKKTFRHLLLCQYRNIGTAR

outcome, inactive:
Cc1cc(NC(=O)CS(=O)(=O)c2cn(Cc3cc(Br)ccc3F)c3ccccc23)no1
O=C1C(=O)N(Cc2ccc(Oc3ccccc3)cc2)c2ccc(OC(F)(F)F)cc21
Cn1cc(-c2ccc(CN3C(=O)C(=O)c4ccccc43)c(F)c2)cn1
Cn1cc(-c2cc(F)c(CN3C(=O)C(=O)c4ccccc43)c(F)c2)cn1

Source: PubChem BioAssay AID2438 (Vanderbilt High Throughput Screening Facility, 2010)
